Reference: PMC7862700, “An all-to-all approach to the identification of sequence-specific readers for epigenetic DNA modifications on cytosine”

Legend:
Assay in all cases: DAPPL (digital affinity profiling via proximity ligation, sequencing); 10 mM Tris-HCl pH 7.5, 50 mM NaCl, 1 mM DTT, 4% glycerol, room temperature, 30 min; GST-TFs on glutathione beads, 16-mer random dsDNA library, 0.1% formaldehyde crosslink after washing; high values mean tight binding
Conditions in all cases: protein: recombinant; tags: N-terminal GST; dsDNA, one strand shown
FLI1 = molecular target: T1, FLI1 (Homo sapiens, UniProt Q01543 1-452)
T1 sequence: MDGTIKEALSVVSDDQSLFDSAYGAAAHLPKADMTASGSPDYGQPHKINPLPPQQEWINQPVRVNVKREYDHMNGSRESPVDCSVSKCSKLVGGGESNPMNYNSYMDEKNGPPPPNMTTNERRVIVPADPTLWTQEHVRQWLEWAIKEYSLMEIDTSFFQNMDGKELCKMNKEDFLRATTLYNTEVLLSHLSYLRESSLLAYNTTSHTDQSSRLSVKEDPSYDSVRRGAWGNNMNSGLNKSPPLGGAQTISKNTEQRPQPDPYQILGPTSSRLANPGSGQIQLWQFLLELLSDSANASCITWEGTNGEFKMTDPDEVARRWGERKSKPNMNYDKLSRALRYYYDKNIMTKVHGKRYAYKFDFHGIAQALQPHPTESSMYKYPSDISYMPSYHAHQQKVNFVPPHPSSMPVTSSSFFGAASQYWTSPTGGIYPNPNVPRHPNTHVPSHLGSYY
Summary of the method: (§1)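 Human transcription factors were made in yeast as GST fusions, captured on glutathione beads and barcoded with DNA. With a tag-only sample included, the pool was incubated with 200 nmole of a random double-stranded 16-mer DNA library in Tris/NaCl/DTT/glycerol buffer at room temperature for 30 min, then crosslinked with 0.1% formaldehyde after washing, ligated by proximity, amplified and sequenced. For binding signal, each hexamer's read frequency for a factor is divided by its frequency for the tag-only sample.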

ELK1 = molecular target: T2, ELK1 (Homo sapiens, UniProt P19419 1-428)
T2 sequence: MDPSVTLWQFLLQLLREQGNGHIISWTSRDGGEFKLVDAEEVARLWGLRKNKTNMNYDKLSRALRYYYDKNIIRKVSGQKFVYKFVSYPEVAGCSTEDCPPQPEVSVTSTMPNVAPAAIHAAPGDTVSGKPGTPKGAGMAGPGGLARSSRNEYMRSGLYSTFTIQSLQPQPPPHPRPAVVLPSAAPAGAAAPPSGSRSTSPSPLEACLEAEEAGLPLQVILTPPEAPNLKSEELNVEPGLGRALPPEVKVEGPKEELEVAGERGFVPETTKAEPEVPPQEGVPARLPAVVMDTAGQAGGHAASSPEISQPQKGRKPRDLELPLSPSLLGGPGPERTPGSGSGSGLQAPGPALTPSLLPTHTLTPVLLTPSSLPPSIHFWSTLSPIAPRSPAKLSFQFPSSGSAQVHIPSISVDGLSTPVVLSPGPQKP
Summary of the method: as §1

GABPA = molecular target: T3, GABPA (Homo sapiens, UniProt Q06546 1-454)
T3 sequence: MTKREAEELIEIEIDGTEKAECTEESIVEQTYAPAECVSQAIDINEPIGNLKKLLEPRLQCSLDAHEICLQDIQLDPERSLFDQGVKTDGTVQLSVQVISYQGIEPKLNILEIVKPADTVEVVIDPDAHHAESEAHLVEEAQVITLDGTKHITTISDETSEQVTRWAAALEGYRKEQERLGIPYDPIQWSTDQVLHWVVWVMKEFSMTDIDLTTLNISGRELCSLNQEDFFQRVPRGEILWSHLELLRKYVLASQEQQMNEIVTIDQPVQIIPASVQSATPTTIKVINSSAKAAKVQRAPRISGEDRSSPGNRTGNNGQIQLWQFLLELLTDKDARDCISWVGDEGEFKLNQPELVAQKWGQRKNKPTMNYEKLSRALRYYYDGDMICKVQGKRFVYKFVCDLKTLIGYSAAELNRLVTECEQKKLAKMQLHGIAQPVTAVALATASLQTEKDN
Summary of the method: as §1

ERG = molecular target: T4, ERG (Homo sapiens, UniProt P11308 1-479)
T4 sequence: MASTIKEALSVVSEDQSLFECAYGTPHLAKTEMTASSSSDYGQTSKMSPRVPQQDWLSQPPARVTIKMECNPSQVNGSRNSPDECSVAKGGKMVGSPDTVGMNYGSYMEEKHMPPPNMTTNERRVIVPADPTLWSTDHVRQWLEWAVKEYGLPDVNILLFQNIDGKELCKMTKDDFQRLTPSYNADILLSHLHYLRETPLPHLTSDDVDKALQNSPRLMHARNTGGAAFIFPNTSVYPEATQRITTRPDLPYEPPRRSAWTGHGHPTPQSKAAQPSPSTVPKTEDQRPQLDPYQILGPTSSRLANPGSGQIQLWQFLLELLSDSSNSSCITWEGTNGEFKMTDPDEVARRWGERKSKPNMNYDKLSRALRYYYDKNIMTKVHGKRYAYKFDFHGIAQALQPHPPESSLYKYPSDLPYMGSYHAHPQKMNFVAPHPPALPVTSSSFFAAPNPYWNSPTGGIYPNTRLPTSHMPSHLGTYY
Summary of the method: as §1

ELF1 = ELF1 (Homo sapiens, UniProt P32519 1-619)
Chain of ELF1 (P32519 whole entry): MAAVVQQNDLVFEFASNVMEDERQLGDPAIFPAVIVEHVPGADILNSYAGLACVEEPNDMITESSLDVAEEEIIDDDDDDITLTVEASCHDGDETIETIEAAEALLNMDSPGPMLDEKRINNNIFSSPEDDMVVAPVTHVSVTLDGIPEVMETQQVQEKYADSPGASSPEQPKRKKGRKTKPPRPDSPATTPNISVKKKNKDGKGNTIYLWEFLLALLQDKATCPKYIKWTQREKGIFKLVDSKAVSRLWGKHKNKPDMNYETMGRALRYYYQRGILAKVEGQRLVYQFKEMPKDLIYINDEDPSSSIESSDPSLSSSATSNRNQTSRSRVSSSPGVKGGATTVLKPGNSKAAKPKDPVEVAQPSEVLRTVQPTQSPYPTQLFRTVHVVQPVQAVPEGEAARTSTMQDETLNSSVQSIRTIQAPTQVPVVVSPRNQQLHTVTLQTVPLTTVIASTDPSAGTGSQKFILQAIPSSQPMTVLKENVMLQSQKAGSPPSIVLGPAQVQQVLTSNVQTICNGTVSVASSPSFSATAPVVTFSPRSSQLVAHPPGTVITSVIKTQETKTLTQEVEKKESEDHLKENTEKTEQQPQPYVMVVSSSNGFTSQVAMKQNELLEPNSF
Summary of the method: as §1

EHF = molecular target: T5, EHF (Homo sapiens, UniProt Q9NZC4 1-300)
T5 sequence: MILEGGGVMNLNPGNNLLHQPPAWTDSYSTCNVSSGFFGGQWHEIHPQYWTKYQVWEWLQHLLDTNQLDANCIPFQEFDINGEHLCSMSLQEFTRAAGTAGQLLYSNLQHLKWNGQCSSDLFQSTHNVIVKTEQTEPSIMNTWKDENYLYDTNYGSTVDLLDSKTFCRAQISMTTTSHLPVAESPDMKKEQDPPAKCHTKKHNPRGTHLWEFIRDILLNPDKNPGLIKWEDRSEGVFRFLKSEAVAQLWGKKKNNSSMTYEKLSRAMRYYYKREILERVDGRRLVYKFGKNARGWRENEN
Summary of the method: as §1

SPI1 = SPI1 (Homo sapiens, UniProt P17947 1-270)
Summary of the method: as §1

SPIB = SPIB (Homo sapiens, UniProt Q01892 1-262)
Chain of SPIB (Q01892 whole entry): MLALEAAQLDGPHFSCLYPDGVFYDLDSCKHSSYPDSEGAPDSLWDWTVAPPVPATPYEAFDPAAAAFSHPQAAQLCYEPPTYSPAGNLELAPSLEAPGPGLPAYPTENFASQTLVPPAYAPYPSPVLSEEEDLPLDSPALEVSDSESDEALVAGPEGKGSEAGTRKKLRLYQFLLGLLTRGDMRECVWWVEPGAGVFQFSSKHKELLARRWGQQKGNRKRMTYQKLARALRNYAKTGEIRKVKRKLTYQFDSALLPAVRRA
Summary of the method: as §1

ELK3 = molecular target: T6, ELK3 (Homo sapiens, UniProt P41970 1-407)
T6 sequence: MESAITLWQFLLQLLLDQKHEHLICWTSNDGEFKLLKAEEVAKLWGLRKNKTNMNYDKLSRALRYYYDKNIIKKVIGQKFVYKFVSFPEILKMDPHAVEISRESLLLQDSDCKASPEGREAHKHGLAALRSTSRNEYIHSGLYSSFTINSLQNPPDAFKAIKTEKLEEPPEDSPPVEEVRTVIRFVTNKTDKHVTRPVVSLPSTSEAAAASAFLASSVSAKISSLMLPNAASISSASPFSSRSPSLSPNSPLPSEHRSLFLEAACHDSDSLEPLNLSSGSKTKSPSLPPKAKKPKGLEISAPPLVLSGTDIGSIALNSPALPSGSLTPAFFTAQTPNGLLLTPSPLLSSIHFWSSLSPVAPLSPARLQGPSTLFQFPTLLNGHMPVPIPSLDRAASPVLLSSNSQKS
Summary of the method: as §1

Sequence: TAATGA
- binding signal (FLI1): 1.09 fold enrichment (6-mer frequency, TF over GST control)
- binding signal (ELK1): 1.21 fold enrichment (6-mer frequency, TF over GST control)
- binding signal (GABPA): 1.26 fold enrichment (6-mer frequency, TF over GST control)
- binding signal (ERG): 1.02 fold enrichment (6-mer frequency, TF over GST control)
- binding signal (ELF1): 1.1 fold enrichment (6-mer frequency, TF over GST control)
- binding signal (EHF): 1.2 fold enrichment (6-mer frequency, TF over GST control)
- binding signal (SPI1): 1.22 fold enrichment (6-mer frequency, TF over GST control)
- binding signal (SPIB): 1.16 fold enrichment (6-mer frequency, TF over GST control)
- binding signal (ELK3): 1.21 fold enrichment (6-mer frequency, TF over GST control)
